This passage reports inhibition of ligand binding results from PubChem BioAssay AID1211 (NMMLSC, 2008).

Values without a mark were called inactive. Calls of active or inactive are those of the source. No rule for the calls is given here.

Chain of Estrogen receptor (Homo sapiens) (P03372 whole entry, looked up): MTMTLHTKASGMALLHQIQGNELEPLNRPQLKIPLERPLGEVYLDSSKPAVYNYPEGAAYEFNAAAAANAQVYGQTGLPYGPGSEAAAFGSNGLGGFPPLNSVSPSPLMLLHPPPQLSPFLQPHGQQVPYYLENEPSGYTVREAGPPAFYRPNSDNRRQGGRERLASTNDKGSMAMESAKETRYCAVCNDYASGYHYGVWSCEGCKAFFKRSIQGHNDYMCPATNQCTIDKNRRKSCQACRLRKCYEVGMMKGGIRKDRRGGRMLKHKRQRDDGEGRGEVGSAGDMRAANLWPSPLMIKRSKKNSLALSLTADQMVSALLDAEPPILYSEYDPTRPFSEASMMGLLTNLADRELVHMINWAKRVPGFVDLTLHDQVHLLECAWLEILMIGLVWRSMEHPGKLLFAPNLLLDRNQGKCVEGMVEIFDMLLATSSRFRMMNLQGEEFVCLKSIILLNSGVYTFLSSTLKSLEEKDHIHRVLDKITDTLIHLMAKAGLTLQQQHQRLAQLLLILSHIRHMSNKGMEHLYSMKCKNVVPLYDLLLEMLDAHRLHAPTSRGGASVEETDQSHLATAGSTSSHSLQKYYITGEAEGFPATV

The assay concerns the target Estrogen receptor (Homo sapiens) (UniProt P03372). The assay is described as follows: displacement of fluorescent estrogen from ERalpha – cell-based, Cos7 ERalpha-GFP, flow cytometry, primary screen (AID 1211).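 Also: 0% = DMSO vehicle wells and 100% = no E2-Alexa633 signal left.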 To be noted: fluorescent ligand competition, at 10 µM, active compounds read high. A general note: A flow cytometer gives signals particle by particle.
In the case of `O=c1oc2cc(O)ccc2c2c1CCCC2`, the inhibition of ligand binding is 7%.

`COc1cc2c(cc1OC)CC(C)(C)N(Cc1ccco1)C2`: the inhibition of ligand binding is 0%.

Take `Cc1nc(-c2ccc(O)c(O)c2)cs1`: the inhibition of ligand binding was 17%.

Consider `O=c1c(C(c2ccc(O)cc2)c2c(O)nc3n(c2=O)CCS3)c(O)nc2n1CCS2`, for which the inhibition of ligand binding is 7%.

As for `COc1cc(C2C3C(C)N(C)C(=O)N(C)C3N(C)C(=O)N2C)ccc1O` (centres undefined), the inhibition of ligand binding was 0%.

Take `O=C(O)COc1cc2oc(=O)c3c(c2cc1Cl)CCCC3`: the inhibition of ligand binding was 0%.

Consider `O=C(O)c1cc(-c2ccc(O)cc2)nc2ccccc12`, for which the inhibition of ligand binding was 5%.

Turning to `O=c1cc(-c2ccccc2Cl)oc2c(Br)ccc(O)c12`, the inhibition of ligand binding was 27%.

Take `CCOC(=O)C1=C(C)NC(=O)NC1c1ccco1` (centres undefined): the inhibition of ligand binding is 56%.

On to `COC(=O)c1ccc2c(c1)C1C=CCC1C(c1cccc([N+](=O)[O-])c1)N2` (centres undefined), for which the inhibition of ligand binding is 10%.

For `O=C(Nc1cc(C(F)(F)F)ccc1N1CCOCC1)C1Cc2ccccc2CN1C(=O)c1ccco1` (centres undefined), the inhibition of ligand binding was 56%.

As to `O=[N+]([O-])c1cc(/C=N/N2CCN(C3c4ccccc4-c4ccccc43)CC2)ccc1Cl`, the inhibition of ligand binding was 21%.

On to `CC1=CC(C)C2(CO)COC(c3ccccc3O)C1C2C` (centres undefined), for which the inhibition of ligand binding is 0%.

For `O=C(O)C1Nc2c(O)cccc2C2C=CCC12` (centres undefined), the inhibition of ligand binding is 6%.

For `COc1cccc(-c2[nH]nc3c2C(c2ccoc2)C(C#N)=C(N)O3)c1` (centres undefined), the inhibition of ligand binding is 23%.

Take `COC(=O)c1ccc(OCc2c(C)noc2C)cc1`: the inhibition of ligand binding is 22%.

Turning to `CC(Nc1ccc(N2CCNCC2)cc1[N+](=O)[O-])C12CC3CC(CC(C3)C1)C2` (centres undefined), the inhibition of ligand binding was 5%.

Regarding `Cc1oc2ccc(OCC#N)cc2c1C(=O)OC(C)C`, the inhibition of ligand binding was 0%.

As for `COc1cccc(C2NCCc3cc(OC)c(OC)cc32)c1` (centres undefined), the inhibition of ligand binding was 10%.

Turning to `CC(C)C1CC(CCNCc2ccc3c(c2)OCO3)(c2ccccc2)CCO1` (centres undefined), the inhibition of ligand binding is 26%.

On to `Cc1ccc2c(c1C)NC(C(=O)O)C1CC=CC21` (centres undefined), for which the inhibition of ligand binding is 0%.

Take `CCOC(=O)N1CCc2[nH]c3ccc(C)cc3c2C1`: the inhibition of ligand binding is 6%.

Take `CCOC(=O)c1ccc2c(c1)C1C=CCC1C(c1cccc([N+](=O)[O-])c1)N2` (centres undefined): the inhibition of ligand binding is 21%.

Take `Cn1c(SCC(=O)N2c3ccccc3CCc3ccccc32)nnc1-c1cc2ccccc2cc1O`: the inhibition of ligand binding was 34%.

As to `Oc1ccc(C=Nc2ccc(N3CCOCC3)cc2)c(O)c1`, the inhibition of ligand binding is 30%.

Consider `COc1ccccc1C1Nc2c(C(=O)O)cccc2C2C3CCC(C3)C12` (centres undefined), for which the inhibition of ligand binding is 19%.

Take `COc1ccc(C2CC(c3ccccc3)=NN2C(=O)CSc2nccc(=O)[nH]2)cc1` (centres undefined): the inhibition of ligand binding is 20%.

Consider `CC1(C)CC(=O)c2cn(-c3ccc(Cl)cc3)c(=N)c(C#N)c2C1`, for which the inhibition of ligand binding was 35%.

As to `C=C1c2ccc(OC)cc2NC(=O)N1c1ccccc1`, the inhibition of ligand binding was 4%.

In the case of `Cc1sc2ncnc(NCc3ccco3)c2c1C`, the inhibition of ligand binding is 0%.

`O=c1oc2cc(O)c(Cl)cc2c2c1CCCC2`: the inhibition of ligand binding was 0%.

With `COc1ccc2c(c1)c1c3n2CCNC3CCC1` (centres undefined), the inhibition of ligand binding is 25%.

As to `CC1(C)Cc2[nH]c(=O)c(C(=O)O)cc2CO1`, the inhibition of ligand binding was 2%.

As to `Cc1ccn2c(NCc3ccc4c(c3)OCO4)c(-c3ccc(O)cc3)nc2c1`, the inhibition of ligand binding was 32%.

On to `COc1ccc(OC)c(C2Nc3c(Cl)ccc(C(=O)O)c3C3C=CCC32)c1` (centres undefined), for which the inhibition of ligand binding is 0%.

`CCCCOc1cc(OCCCC)c2c3c(c(=O)oc2c1)CCCC3`: the inhibition of ligand binding is 19%.

`Cc1c(Cc2ccccc2)c(=O)n2c([nH]c3ccccc32)c1C#N`: the inhibition of ligand binding was 5%.

Consider `COc1ccc(C2(CNCC(N)=O)CCCC2)cc1OC`, for which the inhibition of ligand binding was 10%.

On to `COc1cc([N+](=O)[O-])cc2c1N[C@@H](c1ccc(C(=O)O)cc1)[C@H]1CC=C[C@@H]21`, for which the inhibition of ligand binding was 71% (active).
